# Laboratory results reported in ChEMBL document CHEMBL4513135, “CO-ADD screening of IQOG CSIS (Spain) compounds”.
# Entries with a potency or affinity are not part of this list.
# System: Klebsiella pneumoniae
# Conditions: Concentration 32 ug.mL-1; ASSAY_TEST Inhibition of Bacterial Growth; detection method Absorption (OD600); MEDIA CAMHB; plate type 384well; NBS; CORNING #3640; time 18 hr
row,Compound,Inhibition [%]
1,C#CCNc1nc(OC)c(C#N)c(-c2ccccc2)c1C#N,13.71
2,Cl.ClCCCN1CCCC1,2.47
3,Cn1cc(C=O)c2ccccc21,2.25
4,CSC1=NC2(CC2c2ccccc2)C(=O)N1 (configuration not stated),20.57
5,C#CC[n+]1ccccc1N.[Br-],-10.26
6,CCOc1nc2nc(CCc3ccccc3)ccc2c(-c2ccccc2)c1C#N,1.47
7,O=C(N/N=C/c1c[nH]c2ccccc12)C(c1ccccc1)c1ccccc1,10.97
8,N#Cc1c(N)nc2[nH]nc(N)c2c1-c1ccccc1,17.63
9,COc1ccc2cc(C3C4=C(CC(C)(C)CC4=O)Oc4nc5c(c(N)c43)CCC5)c(Cl)nc2c1 (configuration not stated),7.42
10,N#CC1=C(N)NC(=O)CC1c1ccccc1 (configuration not stated),22.17
11,CCOC(=O)c1c(C)nc2nc3c(c(N)c2c1-c1ccc(OC)cc1)CCCCCC3,2.79
12,NC1(C(=O)O)CC1c1ccc2c(c1)OCO2 (configuration not stated),1.95
13,Cc1nn(-c2ccccc2)c2nc(C)n3nc(-c4ccccc4)nc3c12,3.45
14,Cc1[nH]nc2c1C(c1ccc(O)c(O)c1)C(C#N)=C(N)O2 (configuration not stated),21.92
15,CSC1=NC(=Cc2ccccc2)C(=O)N1C,-0.86
16,CNC(=O)c1cc2cc(OC)ccc2[nH]1,17.99
17,Cc1nn(-c2ccccc2)c2ncnc(NCc3ccccc3)c12,6.27
18,Cl.ClCCCCCN1CCCCC1,6.55
19,N#CC1=C(N)Oc2c(ccc3ccccc23)C1c1ccccc1 (configuration not stated),10.23
20,C#CCNC(=O)c1cc2cc(OCCCC3CCN(Cc4ccccc4)CC3)ccc2[nH]1,4.92
21,CC(=O)N1CC(=O)NC1=S,17.26
22,O=Cc1c(-c2ccc(Br)cc2)nc2ccccn12,19.86

# System: Candida albicans
# Conditions: 32 ug/mL
row,Compound,Inhibition [%]
1,CN(N=O)C(=O)NC1(C(=O)O)CC1c1ccccc1 (configuration not stated),1.7
2,COc1ccc2cc(C=O)c(Cl)nc2c1,6.08
3,N#Cc1c(Cl)nc(Cl)c(C#N)c1-c1ccccc1,34.6
4,CCOC(=O)C1=C(C)Nc2nc3c(c(N)c2C1c1cccc(OC)c1)CCCC3 (configuration not stated),5.35
5,N#Cc1cc(C#N)c(N2CCC(O)CC2)nc1N,1.52
6,Cc1nn(-c2ccccc2)c2ncnc(Nc3ccccc3)c12,0.48
7,Cl.Nc1c2c(nc3c1C(c1c(Cl)cccc1Cl)c1ccc4ccccc4c1O3)CCCC2 (configuration not stated),-1.11
8,C#CCNc1nc(N)c(C#N)c(-c2ccccc2)c1C#N,2.85
9,C#CCN1CCc2nc3nc(N(C)C)c(C#N)cc3c(N)c2C1,3.18
10,COc1ccc(C=C2N=C(c3ccccc3)OC2=O)cc1,0.77
11,N#CC1(Br)C(=NBr)Oc2ccc3ccccc3c2C1c1cccc([N+](=O)[O-])c1 (configuration not stated),7.45
12,C#CCN(C)Cc1cc2cc(OCCC3CCN(Cc4ccccc4)CC3)ccc2n1C.Cl,3.09
13,CCOC(=O)CCc1c[nH]c2ccccc12,5.29
14,CCCCNNC(=O)c1cc2ccccc2[nH]1,-0.51
15,CCC(Cc1ccccc1)NNC(=O)c1cc2ccccc2[nH]1 (configuration not stated),1.13
16,C#CCn1c(N)c(C#N)c2cc(O)ccc21,1.41
17,Cc1ccc2nc(Cl)c(/C=N/OCc3ccccc3)cc2c1,2.45
18,Cn1ccnc1C1c2c(nc3c(c2N)CCC3)Oc2ccc3ccccc3c21 (configuration not stated),1.46
19,C#CCNc1nc(OC)c(C#N)c(-c2ccccc2)c1C#N,1.22
20,Cl.ClCCCN1CCCC1,8.26

row,Compound,Inhibition [%]
1,Cn1cc(C=O)c2ccccc21,1.53
2,CSC1=NC2(CC2c2ccccc2)C(=O)N1 (configuration not stated),-0.24
3,C#CC[n+]1ccccc1N.[Br-],1.82
4,CCOc1nc2nc(CCc3ccccc3)ccc2c(-c2ccccc2)c1C#N,7.93
5,O=C(N/N=C/c1c[nH]c2ccccc12)C(c1ccccc1)c1ccccc1,1.46
6,N#Cc1c(N)nc2[nH]nc(N)c2c1-c1ccccc1,0.49
7,COc1ccc2cc(C3C4=C(CC(C)(C)CC4=O)Oc4nc5c(c(N)c43)CCC5)c(Cl)nc2c1 (configuration not stated),10.1
8,N#CC1=C(N)NC(=O)CC1c1ccccc1 (configuration not stated),1.7
9,CCOC(=O)c1c(C)nc2nc3c(c(N)c2c1-c1ccc(OC)cc1)CCCCCC3,-1.03
10,NC1(C(=O)O)CC1c1ccc2c(c1)OCO2 (configuration not stated),-1.13
11,Cc1nn(-c2ccccc2)c2nc(C)n3nc(-c4ccccc4)nc3c12,-2.98
12,Cc1[nH]nc2c1C(c1ccc(O)c(O)c1)C(C#N)=C(N)O2 (configuration not stated),0.31
13,CSC1=NC(=Cc2ccccc2)C(=O)N1C,3.12
14,CNC(=O)c1cc2cc(OC)ccc2[nH]1,-0.84
15,Cc1nn(-c2ccccc2)c2ncnc(NCc3ccccc3)c12,-0.21
16,Cl.ClCCCCCN1CCCCC1,2.45
17,N#CC1=C(N)Oc2c(ccc3ccccc23)C1c1ccccc1 (configuration not stated),1.97
18,C#CCNC(=O)c1cc2cc(OCCCC3CCN(Cc4ccccc4)CC3)ccc2[nH]1,1.71
19,CC(=O)N1CC(=O)NC1=S,1.1
20,O=Cc1c(-c2ccc(Br)cc2)nc2ccccn12,0.21
